Experimental findings from PubChem BioAssay (NCATS) are described below.

Inconclusive results are not listed. Values without a mark were called inactive. Active and inactive are the calls of the source. Calls come from the whole dose curve; as a rule, active = well fitted inhibition curve with a large enough effect; inconclusive = small, poorly fitted or top-dose-only effect; inactive = flat fitted curve, though single readings scatter. Peptide text beside a SMILES is read from it.
Potency is the fitted concentration of half-maximal effect.

This assay deals with CP297. Briefly: qHTS profiling for inhibitors of Plasmodium falciparum proliferation (AID 504749).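 For activity, negative = inhibition: 0% = DMSO vehicle and full inhibition = artemisinin control.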 Note: nearly all actives have a fitted effect of over 60% in size. The conditions noted are these: P. falciparum in erythrocytes, SYBR Green DNA, 72 h; series mostly up to 28.7 µM; activity, negative = inhibition: at the top concentration. Summed up:
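P. falciparum-infected erythrocytes (0.3% parasitemia, 2.5% hematocrit) incubated with compound 72 h at 37 C, 5% CO2. Parasite DNA detected by SYBR Green after lysis, overnight at room temperature; normalised to 0.29 uM artemisinin and DMSO.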
As to `C=C1C(=CC=C2CCC[C@@]3(C)[C@@H]2CC[C@H]3[C@H](C)CCCC(C)C)C[C@@H](O)C[C@@H]1O`, the “activity, negative = inhibition” value is -7.27%.

Take `O=C1C(=O)c2ncccc2-c2cccnc21`: the Potency was 1070 nM (active).

With `O=CCCCC=O`, the “activity, negative = inhibition” value is 1.05%.

`CCCCC(C)(O)C/C=C/[C@H]1[C@H](O)CC(=O)[C@@H]1CCCCCCC(=O)OC` (some centres undefined): the “activity, negative = inhibition” value was -8.44%.

On to `CC(C)(C)C(=O)OCOC(=O)[C@@H]1N2C(=O)[C@@H](N=CN3CCCCCC3)[C@H]2SC1(C)C`, for which the “activity, negative = inhibition” value is -6.46% [at 12.8 µM].

As to `C[C@]12CCC(=O)C=C1CC[C@@H]1[C@@H]2[C@@H](O)C[C@@]2(C)[C@H]1CC[C@]2(O)C(=O)COP(=O)(O)O`, the “activity, negative = inhibition” value was -0.596%.

Regarding `CCOc1ccc(N=Nc2ccc(N)cc2N)cc1`, the “activity, negative = inhibition” value was -9.93%.

Consider `O=C(O)CCC(=O)C(=O)O`, for which the “activity, negative = inhibition” value was -2.03%.

As to `CC1=CCC(C(C)(C)O)CC1` (centres undefined), the “activity, negative = inhibition” value was -0.462%.

For `CO[C@H](C(=O)[C@@H](O)[C@@H](C)O)C1Cc2cc3cc(O[C@H]4C[C@@H](O[C@H]5C[C@@H](O)[C@H](O)[C@@H](C)O5)[C@@H](O)[C@@H](C)O4)c(C)c(O)c3c(O)c2C(=O)[C@H]1O[C@H]1C[C@@H](O[C@H]2C[C@@H](O[C@H]3C[C@](C)(O)[C@H](O)[C@@H](C)O3)[C@H](O)[C@@H](C)O2)[C@H](O)[C@@H](C)O1` (some centres undefined), the Potency is 2690 nM (active).

As to `CCCCCCC(O)C/C=C/CCCCCCCC(=O)O` (centres undefined), the “activity, negative = inhibition” value is -2.71%.

`Cc1ccccc1OCC(O)CNCCOc1ccc(C(N)=O)cc1` (centres undefined): the “activity, negative = inhibition” value is -0.0431%.

As for `IC(I)I`, the “activity, negative = inhibition” value was 5.25%.

Consider `COC(F)(F)C(Cl)Cl`, for which the “activity, negative = inhibition” value is 1.35%.

As to `Nc1c(N=Nc2ccc(-c3ccc(N=Nc4cc(S(=O)(=O)O)c5ccccc5c4N)cc3)cc2)cc(S(=O)(=O)O)c2ccccc12`, the “activity, negative = inhibition” value was -18.5%.

As to `Cc1cc(C(=O)NNCc2ccccc2)no1`, the “activity, negative = inhibition” value is 3.39% [at 12.8 µM].

As for `CC1(C)C(C=C(Cl)Cl)C1C(=O)OCc1cccc(Oc2ccccc2)c1` (centres undefined), the “activity, negative = inhibition” value was 5.75%.

Turning to `CCOC(C)=O`, the “activity, negative = inhibition” value was 2.75%.

For `Cc1c(C)c2c(c(C)c1O)CC[C@@](C)(CCC[C@@H](C)CCC[C@@H](C)CCCC(C)C)O2`, the “activity, negative = inhibition” value is 0.545%.

In the case of `CCCCCCCC(=O)O`, the “activity, negative = inhibition” value is 5.53%.

Regarding `CC1(C)S[C@@H]2[C@H](NC(=O)[C@@H](NC(=O)N3CCNC3=O)c3ccccc3)C(=O)N2[C@H]1C(=O)O`, the “activity, negative = inhibition” value is -2.87% [at 12.8 µM].

On to `O=C(O)c1cc(=O)c2c3nc4ccccc4oc-3cc(=O)c2[nH]1`, for which the “activity, negative = inhibition” value was -13.9%.

Regarding `C[C@]12O[C@H](C[C@]1(O)CO)n1c3ccccc3c3c4c(c5c6ccccc6n2c5c31)CNC4=O`, the Potency was 379 nM (active).

In the case of `C[C@@H]1CCC2[C@@H](C)[C@@H](O)O[C@@H]3O[C@@]4(C)CC[C@@H]1[C@@]23OO4` (some centres undefined), the Potency was 4.8 nM (active).

With `CC(=O)N[C@@H](CC(=O)O)C(=O)N[C@@H](CCC(=O)O)C(=O)O` (Ac-Asp-Glu-OH), the “activity, negative = inhibition” value was 1.88%.

For the compound `COCC(=O)Nc1cc(Sc2ccccc2)ccc1N=C(NC(=O)OC)NC(=O)OC`, the “activity, negative = inhibition” value was -10%.

For `Nc1c(Br)cc(Br)cc1CNC1CCC(O)CC1` (centres undefined), the “activity, negative = inhibition” value is -12.6%.

With `NC(=O)c1ncn(C2OC(CO)C(O)C2O)n1` (centres undefined), the “activity, negative = inhibition” value is -15.4%.

For `COc1ccc2c3c1O[C@H]1C[C@@H](O)C=C[C@@]31CCN(C)C2`, the “activity, negative = inhibition” value was 0.281%.
